# Compound activity from PubChem.
# In the library only some 6.8% were active in any assay of this set; here they are far more common.
# KB-V1 cytotox = kills drug-selected multidrug resistant KB-V1 cells; KB-V1 MDR cells viability, CellTiter-Glo, 72 h; 3.4% of 400,000 active; Potency, µM (series often up to 46.1 µM), most hits filed as cytotoxic; further: on the % scale 0 is the no-effect control and ±100 the full control effect; nearly all actives have a fitted effect of over 60% in size
#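 Cytotoxicity via CellTiter-Glo luminescence after 72 h compound exposure at 37 degrees C. Cells: drug-selected KB-V1 line, DMEM phenol-red free plus 10% FBS. Compounds tested at multiple concentrations; normalized data fitted to concentration-effect curves.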
# KB-3-1 cytotox = KB-3-1 parental cell cytotoxicity; Potency, µM (highest dose often 46.1 µM), most hits filed as cytotoxic; AID 1347075; KB-3-1 viability, CellTiter-Glo ATP luminescence, 72 h; 1.4% of 400,000 active; further: on the % scale 0 is the no-effect control and ±100 the full control effect; nearly all actives have a fitted effect of over 60% in size
#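 Cells are dispensed, compounds pinned in, plates held at 37 °C for 72 h, then CellTiter-Glo is added and luminescence read after 10 minutes. Cell line: parental KB-3-1 in phenol-red-free DMEM, 10% FBS.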
# MCF10A rerep = DNA re-replication induction in MCF 10a cells; MCF 10A DNA re-replication, Hoechst nuclear intensity, 48 h; Potency, µM (top dose mostly 46.1 µM), for inactives: top-dose activity, positive = re-replication, most hits filed as activators; 2.9% of 350,000 active; AID 624296; further: % of control where 0% means no effect; nearly all actives have a fitted effect of over 50% in size
# SW480 rereplic = induces DNA re-replication in SW480 colon adenocarcinoma cells; SW480 DNA re-replication, Hoechst DNA content imaging, 48 h; Potency, µM (titrated, usually from 46.1 µM), for the others: at the highest dose re-replication activation, usual class: activators; 1.8% of 340,000 active; further: % of control where 0% means no effect; nearly all actives have a fitted effect of over 55% in size
#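 Readout is total intensity of Hoechst-stained nuclei, excited at 405 nm and collected at 500-530 nm. Compound treatment lasted 48 hr at 37 C in 5% CO2 before staining.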
# PINK1 modulator = modulators of PINK1 expression; AID 624263; Potency, µM (doses to about 76.6 µM), for inactives: at the highest dose activation (PINK1 increase), hits mostly activators; 0.2% of 410,000 active; PINK1 immunofluorescence, high-content cytometry, 24 h; active means well fitted activation curve with a large enough effect; inconclusive means small, poorly fitted or top-dose-only effect; cell line not stated here; further: % of control where 0% means no effect; nearly all actives have a fitted effect of over 65% in size
#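 Readout is PINK1 immunofluorescence, quantified alongside mitochondrial, cell and nuclear markers by laser-scanning microplate cytometry. Cells from a stable line were exposed to compound titrations (5 concentrations) for 24 hours, with CCCP controls.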
# PTAP TSG101 blk = blocks PTAP/TSG101 interaction to inhibit HIV-1 budding. 340,000 tested, under 10 active. Potency, µM (top dose mostly 115 µM), for inactives: at the highest dose activity change, negative = inhibition, hits mostly inhibitors. Fluorescence polarization, FITC-PTAP peptide / Tsg101 binding. Q99816; active means well fitted inhibition curve with a large enough effect in the main read-out, with a control signal flat, not every such curve was filed as active; inconclusive means small, poorly fitted or top-dose-only effect, or effect the other way, or a change in a side signal; inactive means no such curve, though single readings can be large or run the other way; further: % of control where 0% means no effect
# Target sequence (Q99816 whole entry, looked up): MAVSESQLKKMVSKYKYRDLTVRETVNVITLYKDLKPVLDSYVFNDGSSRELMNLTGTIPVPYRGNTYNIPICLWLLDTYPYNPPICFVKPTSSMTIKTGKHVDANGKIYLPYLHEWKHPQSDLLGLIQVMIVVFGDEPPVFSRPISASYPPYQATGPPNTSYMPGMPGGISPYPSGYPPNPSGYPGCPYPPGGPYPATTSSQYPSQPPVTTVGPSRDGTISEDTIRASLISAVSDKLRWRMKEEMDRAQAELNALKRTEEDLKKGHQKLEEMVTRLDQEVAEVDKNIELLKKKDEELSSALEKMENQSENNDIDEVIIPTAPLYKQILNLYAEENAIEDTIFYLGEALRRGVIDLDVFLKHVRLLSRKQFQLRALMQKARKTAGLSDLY
#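 Steps: Tsg101 binding domain dispensed (10 uM final), compounds pinned in DMSO, FITC-labeled PTAP-motif peptide added (50 nM final); after 20 min binding at room temperature, polarization measured.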
# An asterisk follows results filed as active; i = inactive; ? = inconclusive; / = no result given; [ ] = dose if it differs, or a comment. Unless noted, the call rests on the fitted dose curve; in most records, active means well fitted curve in the direction sought with a large enough effect; inconclusive means small, poorly fitted or top-dose-only effect, or another doubt; inactive means no such curve, though single readings can be large; an effect the other way counts as inactive or inconclusive. Potency means the concentration at half of the fitted maximal effect.
SMILES,KB-V1 cytotox,KB-3-1 cytotox,MCF10A rerep,SW480 rereplic,PINK1 modulator,PTAP TSG101 blk
Nn1cc(-c2ccccc2)nc1SCC(=O)NCCc1ccccc1,23µM*,i,-2%,-4%,0%,-2%
COc1cc2c(cc1OC)C(C)N(C(=O)Nc1ccccc1)CC2 (stereo not drawn),?,6.5µM*,?,5.2µM*,12%,-5%
CCc1cc2c(=O)c(-c3nc4ccccc4n3C)c(COCC(=O)O)oc2cc1O,i,i,4%,?,0%[38.3 µM],-5%
Cc1ccc(OCc2nc3c4c(ncn3n2)-c2ccccc2CC42CCCC2)cc1,?,i,-43%,-55%,11%,1%
CCOC(=O)C1=C(c2ccccc2)N=c2s/c(=C\c3cccc(O)c3)c(=O)n2C1c1cccs1 (stereo not drawn),i,i,?,?,/,-2%
COc1cc(Nc2nc3c(S(=O)(=O)c4ccc(C)c(C)c4)nnn3c3ccsc23)cc(OC)c1,/,/,/,/,3%,/
CC(=O)N1CCC(N(Cc2ccc(C)o2)C(=O)Nc2ccccc2F)CC1,?,i,/,/,-1%,/
O=S(=O)(Nc1ccc(-c2nc3cccnc3s2)cc1)c1cc(F)ccc1F,i,i,21µM*,18%,1%,-5%
COc1ccc(CN2COc3ccc4c(-c5ccccc5)cc(=O)oc4c3C2)cc1,i,i,/,/,1%,/
CC(C)C1Cc2c(sc3[nH]c(=S)n(Cc4ccccc4)c(=O)c23)CO1 (stereo not drawn),?,21µM*,?,?,-2%,-4%
COc1ccc(CNC(=O)C/C(C)=N/NC(=O)COc2ccc(C)cc2Br)cc1,?,5.8µM*,?,?,13%,-2%
O=C(O)c1ccc(OCc2cn3ccccc3n2)cc1,i,i,18%,7%,2%,-2%
CCOc1ccc(C(=O)Nc2ccccc2N2CCCC2)cc1,?,23µM*,?,?,-1%,-12%
CCOc1ccc(-n2nc(CO)c(C(=O)NCC(C)O)n2)cc1 (stereo not drawn),/,/,/,/,0%,/
COc1ccc(C(=O)NCCNC(=O)c2ccc(OC)cc2)cc1,i,?,1%,-6%,1%,-3%
COCCCNCCOCCOc1ccccc1-c1ccccc1,23µM*,i,1%,-2%,0%,0%
O=C(CSCc1ccccc1)N1CCN(c2ccccc2)CC1,i,i,5%,?,1%,0%
COc1ccc(C2=NN(c3nc(-c4ccc(CNC(C)=O)cc4)cs3)C(c3ccco3)C2)cc1 (stereo not drawn),i,i,2.6µM*,?,5%,-3%
